Laboratory results: PubChem BioAssay
Calls of active or inactive are those of the source.

Assays:
[1] = test system: Human papillomavirus type 1a protein E7 (residues 44-93); assay: small molecules binding HPV E7 44-93 – biochemical, small-molecule microarray, residues 44-93, 635 nm fluorescence, primary screen (AID 1108); details: fluorescence 635 nm, higher = more signal;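 also: E7 fragment applied at 1 µg/mL in TBST for 1 h at 4 C; score combines spot fluorescence with its signal to noise ratio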
[2] = hepatitis C replication reporter changes, two-sided – Huh7 cells, luciferase reporter, HCV replication inhibitor project, primary screen (AID 1109); details: Huh7 HCV replicon luciferase reporter, 48 h; higher = more signal;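 also: huh7 hepatoma cells harbouring a luciferase neomycin HCV replicon reporter; luciferase luminescence as measure of HCV replicon replication; test concentration not given here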
[3] = molecular target: Left-right determination factor 2 (Homo sapiens) (UniProt O00292); assay: small molecules binding LEFTY2 protein – biochemical, small-molecule microarray, 635 nm fluorescence scan, primary screen (AID 1110); details: higher = more signal
Left-right determination factor 2 (Homo sapiens), sequence (O00292 whole entry, looked up): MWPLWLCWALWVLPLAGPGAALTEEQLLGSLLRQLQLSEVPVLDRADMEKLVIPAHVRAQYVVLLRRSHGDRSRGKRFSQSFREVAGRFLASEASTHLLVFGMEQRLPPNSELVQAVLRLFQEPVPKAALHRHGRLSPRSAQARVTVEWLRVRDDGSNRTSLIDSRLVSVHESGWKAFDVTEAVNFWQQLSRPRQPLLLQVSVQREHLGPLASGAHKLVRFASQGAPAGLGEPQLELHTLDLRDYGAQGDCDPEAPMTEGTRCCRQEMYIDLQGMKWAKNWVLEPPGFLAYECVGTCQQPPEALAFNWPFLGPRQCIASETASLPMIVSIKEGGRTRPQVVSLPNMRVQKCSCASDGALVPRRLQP

[4] = molecular target: Calmodulin-1 (Homo sapiens) (UniProt P0DP23); assay: small molecules binding calmodulin-1 with EGTA – biochemical, small-molecule microarray, Cy5-labelled CALM1, profiling panel (AID 1111); details: Cy5-CALM1 binding fluorescence, higher = more signal;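 also: labelled calmodulin applied in Tris saline Tween buffer holding calcium plus EGTA and DTT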
[5] = molecular target: Calmodulin-1 (Homo sapiens) (UniProt P0DP23); assay: small molecules binding Ca-loaded calmodulin-1 – biochemical, small-molecule microarray, Cy5-labelled CALM1, plus calcium, artefact control for SMM control-protein annotation, profiling panel (AID 1112); details: Cy5-CALM1 binding fluorescence, higher = more signal;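 also: score merges spot fluorescence with signal to noise from triplicate slides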
[6] = probe aWnt5a binding to arrayed compounds – biochemical, biotinylated probe, 635/667 nm fluorescence, primary screen (AID 1113); details: small-molecule microarray, higher = more signal;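 also: score merges 667 nm fluorescence intensity with signal-to-noise per printed feature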
[7] = probe aShh binding to arrayed compounds – biochemical, biotinylated probe, 635/667 nm fluorescence, primary screen (AID 1114); details: small-molecule microarray, higher = more signal;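 also: probe is biotin-labelled aShh protein from a stem cell growth factor screen; measures binding of labelled protein to compounds printed on the slide; score merges feature fluorescence at 667 nm with signal-to-noise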
[8] = probe aNog binding to arrayed compounds – biochemical, biotinylated probe, 635/667 nm fluorescence, primary screen (AID 1115); details: small-molecule microarray, higher = more signal;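 also: probe is biotinylated aNog protein used at 0.15 µg/mL for 1 h at 4 C; z-score combines 667 nm fluorescence of each spot with its signal to noise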
[9] = molecular target: Torsin-1A-interacting protein 1 (Homo sapiens) (UniProt Q5JTV8); assay: compound microarray binding of lysate hLAP1 – cell lysate, small-molecule microarray, COS7 lysate, 635/667 nm fluorescence, primary screen (AID 1116); details: 635 nm fluorescence, higher = more signal
Torsin-1A-interacting protein 1 (Homo sapiens), sequence (Q5JTV8 whole entry, looked up): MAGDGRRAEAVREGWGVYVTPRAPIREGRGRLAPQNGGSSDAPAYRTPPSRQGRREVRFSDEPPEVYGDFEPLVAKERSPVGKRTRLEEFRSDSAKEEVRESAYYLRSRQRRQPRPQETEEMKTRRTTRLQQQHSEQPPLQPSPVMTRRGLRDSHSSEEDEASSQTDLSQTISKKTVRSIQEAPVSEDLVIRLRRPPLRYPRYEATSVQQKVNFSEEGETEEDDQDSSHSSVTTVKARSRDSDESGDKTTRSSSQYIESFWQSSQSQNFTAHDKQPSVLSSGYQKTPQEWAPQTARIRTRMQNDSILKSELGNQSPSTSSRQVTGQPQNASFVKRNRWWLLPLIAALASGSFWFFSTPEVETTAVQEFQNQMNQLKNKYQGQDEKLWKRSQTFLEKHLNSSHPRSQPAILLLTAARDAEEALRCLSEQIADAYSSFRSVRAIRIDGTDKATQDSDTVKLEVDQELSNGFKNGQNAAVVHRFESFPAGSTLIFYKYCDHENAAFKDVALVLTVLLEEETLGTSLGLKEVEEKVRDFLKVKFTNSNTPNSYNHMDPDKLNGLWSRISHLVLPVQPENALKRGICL

[10] = molecular target: Alpha-bungarotoxin (Bungarus multicinctus) (UniProt P60615); assay: compounds binding labelled alpha-BTX control protein – biochemical, small-molecule microarray, Alexa647 label, 635/667 nm fluorescence, artefact control for SMM control protein annotation, profiling panel (AID 1117); details: alpha-BTX-A647 binding fluorescence, higher = more signal
Alpha-bungarotoxin (Bungarus multicinctus), sequence (P60615 whole entry, looked up): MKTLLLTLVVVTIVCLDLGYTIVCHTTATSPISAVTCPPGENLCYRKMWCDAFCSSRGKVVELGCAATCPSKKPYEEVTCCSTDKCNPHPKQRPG

[11] = molecular target: Albumin (Bos taurus) (UniProt P02769); assay: compounds binding labelled BSA control protein – biochemical, small-molecule microarray, Alexa647 label, 635/667 nm fluorescence, artefact control for SMM control protein annotation, profiling panel (AID 1118); details: BSA-A647 binding, fluorescence 635 nm, higher = more signal;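 also: score merges 667 nm emission intensity and signal-to-noise per printed compound spot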
Albumin (Bos taurus), sequence (P02769 whole entry, looked up): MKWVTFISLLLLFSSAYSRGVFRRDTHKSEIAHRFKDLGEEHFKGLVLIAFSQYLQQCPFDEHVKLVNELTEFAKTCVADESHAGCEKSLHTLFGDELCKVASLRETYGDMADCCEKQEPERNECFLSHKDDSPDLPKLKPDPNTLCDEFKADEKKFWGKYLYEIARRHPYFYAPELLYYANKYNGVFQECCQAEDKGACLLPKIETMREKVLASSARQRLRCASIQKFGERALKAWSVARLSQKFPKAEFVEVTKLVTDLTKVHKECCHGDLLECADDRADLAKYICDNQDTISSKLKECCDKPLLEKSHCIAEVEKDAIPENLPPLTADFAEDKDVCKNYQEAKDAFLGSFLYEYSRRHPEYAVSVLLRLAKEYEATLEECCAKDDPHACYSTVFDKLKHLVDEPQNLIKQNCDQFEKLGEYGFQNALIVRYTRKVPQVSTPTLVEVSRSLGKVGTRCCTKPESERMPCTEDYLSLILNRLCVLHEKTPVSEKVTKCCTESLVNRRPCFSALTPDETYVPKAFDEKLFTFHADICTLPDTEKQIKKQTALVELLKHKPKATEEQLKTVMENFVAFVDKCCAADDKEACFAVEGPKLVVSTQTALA

[12] = probe aXIP binding to arrayed compounds – biochemical, NeuroSMM set, 635/667 nm fluorescence, primary screen (AID 1119); details: small-molecule microarray, higher = more signal, called active from +8 up or from −8 down;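 also: probe is the protein aXip251-270 applied at 1 µg/mL to compound-printed slides; binding of probe to printed compounds measured as 667 nm fluorescence plus signal to noise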
[13] = probe aNOTCH3 binding on compound microarray – biochemical, small-molecule microarray, 635/667 nm fluorescence, primary screen (AID 1120); details: higher = more signal;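 also: probe is a biotin-tagged antibody raised against NOTCH3 rather than NOTCH3 protein; score merges spot fluorescence near 667 nm with spot signal to noise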
[14] = probe aNOTCH2 binding on compound microarray – biochemical, small-molecule microarray, 635/667 nm fluorescence, primary screen (AID 1121); details: higher = more signal;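 also: score merges feature fluorescence read at 667 nm with its signal to noise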
[15] = molecular target: Carbonic anhydrase 2 (Homo sapiens) (UniProt P00918); assay: compounds binding carbonic anhydrase 2 – biochemical, small-molecule microarray, Alexa647-labelled CAII, profiling panel (AID 1122); details: CAII-A647 binding fluorescence, higher = more signal
[16] = COS7 lysate on small-molecule microarray, probe aHis, 635 nm (AID 1123); details: COS7 cell lysate, fluorescence, higher = more signal;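 also: z-score combines 667nm fluorescence intensity with signal-to-noise per printed compound spot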
[17] = probe aLAP1 signal on lysate-treated microarray – cell lysate, small-molecule microarray, COS7 lysate, primary screen (AID 1124); details: probe aLAP1, fluorescence, higher = more signal;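 also: lysate comes from COS7 cells expressing LAP1 and is applied at 0.3 µg/mL; score merges spot fluorescence near 667 nm with signal-to-noise over triplicate slides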
[18] = test system: Sam68 (KHDRBS1); assay: compounds binding KHDRBS1 protein – biochemical, small-molecule microarray, 635 nm fluorescence, primary screen (AID 1125); details: higher = more signal;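 also: score merges 667 nm channel intensity with signal to noise over triplicate slides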
[19] = test system: Chordin-like protein 2 (CHRDL2); assay: compounds binding chordin-like 2 – biochemical, small-molecule microarray, 635 nm fluorescence, primary screen (AID 1126); details: fluorescence 635 nm, higher = more signal;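 also: printed compound slides probed with Chrdl2 protein at 4 µg/mL for 1 h at 4 C; score merges 667 nm emission intensity with signal to noise over three replicate slides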
[20] = molecular target: Concanavalin-A (Canavalia ensiformis) (UniProt P02866); assay: compounds binding concanavalin A lectin – biochemical, small-molecule microarray, Alexa647 label, 635 nm, artefact control for SMM control protein annotation, primary screen (AID 1127); details: ConA-A647 binding fluorescence, higher = more signal;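 also: z combines 667 nm emission intensity with signal-to-noise across three replicate slides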
Concanavalin-A (Canavalia ensiformis), sequence (P02866 whole entry, looked up): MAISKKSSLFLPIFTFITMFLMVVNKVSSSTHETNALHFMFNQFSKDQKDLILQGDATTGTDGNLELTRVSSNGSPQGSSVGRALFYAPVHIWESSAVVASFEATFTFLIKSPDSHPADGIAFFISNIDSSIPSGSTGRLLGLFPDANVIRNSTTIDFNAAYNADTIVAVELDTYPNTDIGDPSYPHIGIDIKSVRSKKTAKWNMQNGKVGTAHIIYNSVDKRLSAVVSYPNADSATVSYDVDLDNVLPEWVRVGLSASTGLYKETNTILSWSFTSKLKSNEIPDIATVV

| Structure (SMILES) | composite z-score [1] | z-score [2] | composite z-score [3] | composite z-score [4] | composite z-score [5] | composite z-score [6] | composite z-score [7] | composite z-score [8] | composite z-score [9] | composite z-score [10] | composite z-score [11] | composite Z-score [12] | composite z-score [13] | composite z-score [14] | composite z-score [15] | composite z-score [16] | composite z-score [17] | composite z-score [18] | composite z-score [19] | composite z-score [20] |
| --- | --- | --- | --- | --- | --- | --- | --- | --- | --- | --- | --- | --- | --- | --- | --- | --- | --- | --- | --- | --- |
| O=C1O[C@H](c2ccccc2)[C@H](c2ccccc2)N2[C@H]1[C@@H](C(=O)N1CCCCCCC1)[C@]1(C(=O)Nc3ccc(C#CC4(O)CCCCCC4)cc31)[C@H]2c1ccccc1OCCO | 1.59 | -1.88 | 1.78 | 3.09 | 1.81 | 1.53 | 1.92 | 3.25 | 5.71 | 4.23 | 0.573 | 9.08 (active) | 2.18 | 1.13 | 1.02 | 5.1 | 1.42 | 1.34 | 1.73 | 0.952 |
| CN(C)CCCCCCNC(=O)[C@@H]1C[C@@H]2C(=O)N[C@@H](CCCCN)C(=O)N2[C@@H]1c1ccc(O)cc1 | 1.53 | 0.805 | 1.62 | 2.11 | 0.347 | 1.28 | 2.47 | 1.96 | 4.63 | 3.03 | 0.73 | 3.97 (inactive) | 2.14 | 0.999 | 0.74 | 3.41 | 0.611 | 1.32 | 1.36 | 1.24 |
| O=C1C2C=CC(C(O)c3cccc(O)c3)N(Nc3ccccc3)C2C(=O)N1c1ccccc1 (stereo not given) | 0.752 | -0.424 | -0.0995 | 0.46 | 0.16 | 0.0077 | 0.398 | 0.496 | 0.539 | 0.546 | 0.818 | 0.365 (inactive) | 0.185 | -0.155 | 0.792 | 0.653 | 0.069 | 0.16 | -0.201 | 0.338 |
| C=C(CCCC)C(=O)CC[C@H](OC(=O)c1ccccc1-c1ccccc1C(=O)O)c1ccccc1OCCO | 0.166 | -2.31 | -0.171 | -0.378 | -0.814 | -0.0944 | 0.318 | 0.397 | 0.442 | 0.26 | 0.0147 | -0.104 (inactive) | -0.104 | -0.189 | 0.693 | 0.043 | 0.61 | 0.203 | 0.277 | -0.496 |
| CN1C(=O)C2C=CC(C(O)c3ccc(I)cc3)N(Nc3ccccc3)C2C1=O (stereo not given) | 1.33 | 0.132 | 0.136 | 1.63 | 0.544 | 0.172 | 0.36 | 0.551 | 0.0151 | 1.26 | 0.939 | 0.412 (inactive) | 0.323 | -0.0389 | 0.547 | 1.91 | 0.595 | 1.14 | 0.569 | 1.15 |
| C=C[C@@H](C)[C@@H](OC(=O)Nc1ccc(SC)cc1)c1ccc(OCCO)cc1 | 1.27 | -0.181 | -0.0734 | 1.24 | 0.305 | -0.0512 | -0.0192 | -0.358 | 0.882 | 0.954 | 0.743 | 0.939 (inactive) | 0.221 | -0.0814 | 0.715 | 1.07 | 0.248 | 0.87 | -0.506 | 1.1 |
| O=C1OCCC/C=C\[C@H]2OC34C=CCN(c5ccc6ccccc6c5)C(=O)[C@H]3N(CCCO)C(=O)[C@@H]4C12 (stereo not given in full) | -0.148 | -0.0935 | -0.548 | -0.371 | 0.0048 | -0.124 | 0.184 | 0.0014 | -0.387 | -0.766 | -0.0327 | -0.0549 (inactive) | -0.299 | -0.111 | 0.94 | 0.325 | 0.452 | 0.235 | -1.08 | -0.296 |
| C=CCNC(=O)[C@@H]1[C@H]2C(=O)O[C@H](c3ccccc3)[C@H](c3ccccc3)N2[C@H](c2ccc(O)cc2)[C@@]12C(=O)Nc1ccc(C#CCC(C(=O)OC)C(=O)OC)cc12 | 1.31 | -2.11 | -0.0742 | -0.0406 | 0.0221 | -0.147 | -0.2 | 0.187 | 0.411 | 0.388 | 0.0825 | -0.136 (inactive) | -0.0647 | -0.0907 | 0.336 | 1.52 | 0.123 | 1.33 | 0.231 | 0.933 |
| COC(=O)[C@@]1(Cc2ccccc2)[C@H]2c3cc(C(=O)N4CCCC4)n(CCSCCO)c3C[C@H]2CN1C(=O)c1ccccc1 | 1.45 | -1.12 | -0.491 | 2.26 | 1.29 | 0.145 | 0.417 | 2.24 | 2.04 | 0.606 | 1.05 | -0.176 (inactive) | 0.543 | 0.187 | 0.841 | 3.57 | 1.22 | 1.12 | -0.997 | 0.554 |
| COC(=O)[C@@]1(Cc2ccc(F)cc2)[C@H]2c3cc(C(=O)N(C)C)n(Cc4c(CO)[nH]cc(C)c4=O)c3C[C@H]2CN1C(=O)c1ccccc1 | -0.275 | -0.573 | -0.104 | 0.263 | -0.184 | 0.0375 | 0.649 | 1.38 | 1.16 | 0.0084 | 0.569 | 0.266 (inactive) | 0.26 | 0.224 | 0.866 | 0.816 | 1.41 | -0.279 | 0.146 | -0.189 |
| O=C(CS)NCCCCCCNC(=O)[C@@H]1C[C@@H]2C(=O)NCC(=O)N2[C@@H]1c1ccc(O)cc1 | -1.1 | 0.394 | -0.601 | 1.16 | 0.754 | -0.239 | -0.0035 | 0.0595 | -0.549 | -1.04 | 0.166 | 0.549 (inactive) | -0.397 | -0.183 | 0.68 | 2.94 | -0.136 | -0.477 | -0.134 | -0.434 |
